From PubChem BioAssay (NCI)
The panel holds about 83,000 compounds, 20% with a hit somewhere; the sample as a whole holds those more often.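 Plates (96-well) were seeded with cells, treated with compound at one concentration, and incubated for 48 hours before percent growth was determined.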 Unmarked numbers belong to inactive results. Calls of active or inactive are those of the source. Rule for the calls: active = growth percent below 10; inactive = the rest.

Assays:
Assay in all cases: NCI-60 one-dose screen, 48 h (100 = growth as untreated, 0 = no growth, -100 = all killed)
Conditions in all cases: 10 µM unless noted
SR leukemia = tested on: SR leukemia
RPMI-8226 leukemia = tested on: RPMI-8226 leukemia
OVCAR-8 ovarian = tested on: OVCAR-8 ovarian
OVCAR-5 ovarian = tested on: OVCAR-5 ovarian
OVCAR-4 ovarian = tested on: OVCAR-4 ovarian
SK-OV-3 ovarian = tested on: SK-OV-3 ovarian
IGROV1 ovarian = tested on: IGROV1 ovarian
OVCAR-3 ovarian = tested on: OVCAR-3 ovarian
HS 578T breast = tested on: HS 578T breast
NCI/ADR-RES ovarian = tested on: NCI/ADR-RES ovarian

Structure (SMILES) | growth (SR leukemia) | growth (RPMI-8226 leukemia) | growth (OVCAR-8 ovarian) | growth (OVCAR-5 ovarian) [%] | growth (OVCAR-4 ovarian) [%] | growth (SK-OV-3 ovarian) | growth (IGROV1 ovarian) | growth (OVCAR-3 ovarian) | growth (HS 578T breast) [%] | growth (NCI/ADR-RES ovarian)
C/C(=N\Nc1ccc(Cl)cn1)c1ccc2ccccc2n1 | 5.63% (active) | 11.7% | 6.73% (active) | 29.9 | 36.8 | 1.69% (active) | 16.6% | 18.2% | 37.7 | -0.464% (active)
CCCNC(=O)Oc1ccc(/C(=C(/CC)Cc2ccccc2)c2ccc(OCCN(CC)CC)cc2)cc1 | -28.6% (active) | 41.6% | 80.3% | 95.5 | 85.8 | 88.4% | 85.9% | 79.5% | 59 | 75.3%
COCC(=O)NNc1[nH]c(-c2ccc(OC)cc2)cc1C#N | 102% | 101% | 113% | 98.6 | 127 | 112% | 22.4% | 129% | 104 | 106%
O=C(O)c1ccc(Br)nc1 | 95.9% | 98.7% | 98.3% | 86.1 | 98.6 | 92.3% | 107% | 102% | 102 | 102%
O=C1C(=O)c2ccccc2C(O)=C1CCCc1ccc(Oc2ccccc2)cc1 | 94.5% | 22.3% | 72.7% | 110 | 59.6 | 74.7% | 34.7% | 49.4% | 95.7 | 91.6%
COc1ccc(-c2cn3ccnc3c(-c3ccc4ncn(C5CCCCC5)c4c3)n2)cc1 | 8.27% (active) | 4.37% (active) | 28.8% | 41.2 | 53.4 | 25.7% | 46.6% | -26.5% (active) | 20 | 12.8%
CC[N+](C)(C)N | 93.8% | 101% | 98.3% | 111 | 102 | 109% | 111% | 114% | 108 | 109%
O=C1NCCN1/N=C/c1c(Cl)nc2n1CCS2 | 59.4% | 63.7% | 115% | 102 | 113 | 111% | 84% | 106% | 139 | 114%
CCOC(=O)C1C(=O)C(=O)N(C(C)C)C1C(=O)OCC (stereo not given) | 108% | 106% | 91.4% | 92.9 | 106 | 109% | 110% | 108% | 96.5 | 106%
CCOc1ccc(N(C)c2ccc(/C=C/C3=[N+](C)c4ccccc4C3(C)C)cc2)cc1 | -26.7% (active) | -20.3% (active) | -15.8% (active) | 40.1 | 37.1 | 16.9% | 1.79% (active) | -72.9% (active) | 41.7 | 72.9%
Clc1ccc(N/N=C(\c2ccccc2)c2ccccn2)nc1 | 1.95% (active) | 4.95% (active) | 11.3% | 36.2 | 30.7 | 12.5% | 12.7% | 12.3% | 34.1 | -12.9% (active)
COc1ccc(-n2nnnc2-c2cn[nH]c2C(F)(F)F)cc1 | 73.4% | 92.1% | 95.5% | 108 | 79.1 | 103% | -28.4% (active) | 104% | 101 | 129%
COc1cc(N)c2nccc(C)c2c1OC | 55.5% | 144% | 96.4% | 107 | 94.4 | 108% | 385% | 111% | 104 | 131%
CC(=O)Nc1ccc(CC#N)cc1Br | 112% | 109% | 110% | 109 | 98.2 | 104% | 110% | 108% | 89.9 | 116%
COc1ccc(CN2C(=O)/C(=C\C(=O)c3ccc(OCCN4CCCCC4)cc3)c3ccccc32)cc1 | -22.2% (active) | -11.6% (active) | 80.8% | 76.3 | 45.4 | 107% | 68.7% | 44.3% | 81.3 | 83.3%
O=C(/C=C1\C(=O)N(Cc2ccc([N+](=O)[O-])cc2)c2ccccc21)c1ccc(OCCN2CCCC2)cc1 | -19% (active) | 28.4% | 66% | 77.3 | 64.9 | 102% | 74.9% | 62.7% | 50.1 | 75.6%
COc1ccccc1Nc1nnc(COc2ccc(CNC(=O)CCCC/C=C/C(C)C)cc2OC)o1 | 76.1% | 70.7% | 101% | 89.7 | 101 | 107% | 97.8% | 89.6% | 98 | 89.8%
CCOC(=O)c1cc(-c2ccc(OC)cc2)[nH]c1NNC(=O)CCOC | 87.7% | 98.2% | 106% | 100 | 113 | 105% | 2.76% (active) | 82.5% | 104 | 125%
NNC(=O)CNc1ccc2ccccc2c1 | 55% | 113% | 108% | 195 | 108 | 106% | -27.9% (active) | 114% | 93.3 | 113%
c1ccc(Nc2ncc3c(n2)-c2cccn2CC3)cc1 | 101% | 97% | 104% | 77.9 | 40.3 | 88.9% | 54.5% | 82.7% | 91.6 | 98.7%
Cc1nc2c(nnn2-c2ccccc2)c2nc(-c3ccc(Cl)cc3)oc(=O)c12 | 103% | 108% | 110% | 104 | 114 | 119% | 111% | 118% | 107 | 113%
Cc1nc2c(nnn2-c2ccccc2)c2nc(-c3ccccc3)oc(=O)c12 | 105% | 113% | 111% | 105 | 115 | 115% | 111% | 117% | 107 | 112%
CC(=O)CCS(=O)c1ccccc1 (stereo not given) | 85.1% | 104% | 104% | 108 | 106 | 110% | 105% | 101% | 98.4 | 99.1%
Nc1nc2c(c3cnccc13)C(c1cccc(Cl)c1)Cc1cnccc1-2 (stereo not given) | 19.5% | 8.24% (active) | 29.3% | 40.4 | 32.1 | 32% | 35.9% | 10.1% | 38.9 | 6.79% (active)
CCC1(CC)C(OC)NC(Br)=C(C#N)C1(C#N)C(N)=O (stereo not given) | 57.5% | 132% | 106% | 249 | 110 | 114% | -8.89% (active) | 119% | 96.5 | 124%
CCOC(=O)C1=C(C(F)(F)F)NC(=O)NC1CN1C(=O)c2ccccc2C1=O (stereo not given) | 5.85% (active) | 82.6% | 114% | 94.2 | 110 | 121% | 122% | 129% | 111 | 107%
Brc1ccc(-c2nc3ccccc3s2)cc1 | 86.9% | 94.4% | 106% | 90.9 | 93.5 | 91.8% | 73.9% | 99% | 89.6 | 99.3%
